Experimental data as given in the supplement of paper PMC13380429.

Assays:
[1] = system: Vero E6 infected with SARS-CoV-2; assay: morphology score (similarity to uninfected cells); higher = more like uninfected cells; details: 24 h
[2] = system: Vero E6 infected with SARS-CoV-2; assay: SARS-CoV-2 infection rate relative to infected DMSO; higher = more infection, active = 60 or less; details: 24 h

In the case of Clc1cccc(N2CCNCC2)c1 (10 µM), the morphology score [1] is reported as 0.0057 and the SARS-CoV-2 infection rate [2] is reported as 114% (inactive).

OB1OCc2cc(Cl)ccc21 (10 µM) was tested, and the morphology score [1] was -0.0961 and the SARS-CoV-2 infection rate [2] was 106% (inactive).

In the case of Clc1cccc(Cl)c1NC1=NCCN1 [clonidine] (10 µM), the morphology score [1] is reported as 0.0616 and the SARS-CoV-2 infection rate [2] is reported as 100% (inactive).

c1ccc(OCc2ccc(CCCN3CCOCC3)cc2)cc1 [fomocaine] (10 µM) was tested, and the morphology score [1] was -0.0235 and the SARS-CoV-2 infection rate [2] was 106% (inactive).

In the case of CN1CCC(=C2c3ccccc3CCc3sccc32)CC1 [pizotifen] (10 µM), the morphology score [1] is reported as 0.285 and the SARS-CoV-2 infection rate [2] is reported as 94.5% (inactive).

With COc1ccc(CN(CCN(C)C)c2ccccn2)cc1 [mepyramine] (10 µM) the morphology score [1] was 0.0933 and the SARS-CoV-2 infection rate [2] was 106% (inactive).

In the case of O=C(Nc1ccc(S(=O)(=O)Nc2ccccc2Cl)c(Cl)c1)c1ccccn1 (10 µM), the morphology score [1] is reported as -0.132 and the SARS-CoV-2 infection rate [2] is reported as 114% (inactive).

For CN1CCN(CC/C=C2/c3ccccc3Sc3ccc(S(=O)(=O)N(C)C)cc32)CC1 [thiothixene] (10 µM), the morphology score [1] was 0.381 and the SARS-CoV-2 infection rate [2] was 80.5% (inactive).

In the case of Brc1c(NC2=NCCN2)ccc2nccnc12 [brimonidine] (10 µM), the morphology score [1] is reported as 0.0346 and the SARS-CoV-2 infection rate [2] is reported as 106% (inactive).

With COc1cc(OC)c(OC)cc1C=O [asaraldehyde] (10 µM) the morphology score [1] was -0.0171 and the SARS-CoV-2 infection rate [2] was 110% (inactive).

For O=C1c2c(O)cc(O)cc2O[C@H](c2cc(O)c(O)c(O)c2)[C@H]1O [dihydromyricetin] (10 µM), the morphology score [1] was -0.0984 and the SARS-CoV-2 infection rate [2] was 108% (inactive).

For CS(=O)(=O)OC[C@H](O)[C@@H](O)COS(C)(=O)=O [treosulfan] (10 µM), the morphology score [1] was -0.204 and the SARS-CoV-2 infection rate [2] was 118% (inactive).

In the case of O=C(OCC(O)CO)c1ccccc1Nc1ccnc2c(C(F)(F)F)cccc12 (configuration not stated) [floctafenine] (10 µM), the morphology score [1] is reported as -0.157 and the SARS-CoV-2 infection rate [2] is reported as 106% (inactive).

CNC(C)(C)Cc1ccccc1 [mephentermine] (10 µM) was tested, and the morphology score [1] was -0.196 and the SARS-CoV-2 infection rate [2] was 117% (inactive).

With CCOCCn1c(N2CCCN(C)CC2)nc2ccccc21 [emedastine] (10 µM) the morphology score [1] was 0.137 and the SARS-CoV-2 infection rate [2] was 100% (inactive).

For Cc1nnc(C[C@@H]2C=C(c3ccc(Cl)cc3)c3ccccc3-n3c(C)nnc32)o1 (0.833333 µM), the morphology score [1] was -0.106 and the SARS-CoV-2 infection rate [2] was 108% (inactive).

In the case of CCc1c2c(nc3ccc(OC(=O)N4CCC(N5CCCCC5)CC4)cc13)-c1cc3c(c(=O)n1C2)COC(=O)[C@]3(O)CC [irinotecan] (0.833333 µM), the morphology score [1] is reported as -0.0173 and the SARS-CoV-2 infection rate [2] is reported as 98% (inactive).

O=C(c1ccc(C(=O)N2CCC(N3CCCC3)CC2)c(Nc2ccccc2)c1)N1CCC(N2CCCC2)CC1 (10 µM) was tested, and the morphology score [1] was -0.0106 and the SARS-CoV-2 infection rate [2] was 114% (inactive).

For C[C@@H](c1ccc2nccn2c1)n1nnc2ncc(-c3cnn(C)c3)nc21 [savolitinib] (10 µM), the morphology score [1] was -0.18 and the SARS-CoV-2 infection rate [2] was 104% (inactive).

In the case of NC(=O)N1c2ccccc2CC(=O)c2ccccc21 [oxcarbazepine] (10 µM), the morphology score [1] is reported as 0.0932 and the SARS-CoV-2 infection rate [2] is reported as 108% (inactive).

In the case of Cc1cc(Nc2ncnc3ccc(NC4=NC(C)(C)CO4)cc23)ccc1Oc1ccn2ncnc2c1 [tucatinib] (0.833333 µM), the morphology score [1] is reported as -0.0894 and the SARS-CoV-2 infection rate [2] is reported as 114% (inactive).

With O=C(O)CCCO (10 µM) the morphology score [1] was 0.0908 and the SARS-CoV-2 infection rate [2] was 104% (inactive).

With CN1CCC(Nc2ncc3ncnc(Nc4ccc(F)c(Cl)c4)c3n2)CC1 (10 µM) the morphology score [1] was 0.0447 and the SARS-CoV-2 infection rate [2] was 114% (inactive).

For O=C(NCCO)c1cccc(-c2cc(Nc3ccc(OC(F)(F)F)cc3)ncn2)c1 (10 µM), the morphology score [1] was -0.0129 and the SARS-CoV-2 infection rate [2] was 98.5% (inactive).

With CC(C)N(CCC(C(N)=O)(c1ccccc1)c1ccccn1)C(C)C (configuration not stated) [disopyramide] (10 µM) the morphology score [1] was 0.157 and the SARS-CoV-2 infection rate [2] was 104% (inactive).

For O=C(O)CCC(=O)C(=O)O [2-oxoglutaric-acid] (10 µM), the morphology score [1] was -0.135 and the SARS-CoV-2 infection rate [2] was 110% (inactive).

With CCCCCCc1ccc(O)cc1O [hexylresorcinol] (10 µM) the morphology score [1] was 0.199 and the SARS-CoV-2 infection rate [2] was 88% (inactive).

For COc1ccc(C(C)(C)C)cc1CN[C@H]1C2CCN(CC2)[C@H]1C(c1ccccc1)c1ccccc1 [maropitant] (0.833333 µM), the morphology score [1] was 0.103 and the SARS-CoV-2 infection rate [2] was 104% (inactive).

With Cn1cc(C2=C(c3cn(CCCSC(=N)N)c4ccccc34)C(=O)NC2=O)c2ccccc21 [bisindolylmaleimide-IX] (0.833333 µM) the morphology score [1] was 0.0892 and the SARS-CoV-2 infection rate [2] was 91% (inactive).

With CCCCCCCC/C=C\CCCCCCCC(=O)NCc1ccc(O)c(OC)c1 [olvanil] (10 µM) the morphology score [1] was 0.22 and the SARS-CoV-2 infection rate [2] was 96% (inactive).

For CC[C@H](C)[C@H](N)C1=N[C@H](C(=O)N[C@@H](CC(C)C)C(=O)N[C@H](CCC(=O)[O-])C(=O)N[C@H](C(=O)N[C@H]2CCCCNC(=O)[C@H](CC(N)=O)NC(=O)[C@@H](CC(=O)[O-])NC(=O)[C@H](Cc3cnc[nH]3)NC(=O)[C@@H](Cc3ccccc3)NC(=O)[C@H]([C@@H](C)CC)NC(=O)[C@@H](CCCN)NC2=O)[C@@H](C)CC)CS1.[Zn+2] [bacitracin-zinc] (10 µM), the morphology score [1] was -0.0221 and the SARS-CoV-2 infection rate [2] was 108% (inactive).
